Anthrax LF prot = inhibitors of Bacillus anthracis lethal factor protease; multiplex microsphere protease cleavage assay, LF; inhibition, % at 10 µM; 360,000 tested, 0.12% active; AID 588501; note: plate controls were buffer without enzyme for full effect and enzyme alone for no effect
BoNT-F LC inh = inhibitors of Botulinum neurotoxin F light chain protease; Multiplex microsphere protease cleavage assay, flow cytometry; AID 588497; 360,000 tested, 0.22% active; inhibition, % at 10 µM; in the data active = inhibition above about 35%, passing the limit was not always enough; note: plate controls were buffer without enzyme for full effect and enzyme alone for no effect
Bead autofluor = counter-screen for toxin protease inhibitors: compound fluorescence; compound autofluorescence counterscreen, microsphere flow cytometry; active compounds read high; fluorescence intensity (concentration not given with the values); 360,000 tested, 3.1% active; in the data active = fluorescence intensity above about 16000
GDH-TPI counter-1 = inhibits GDH-TPI coupling enzymes, artifact for Mtb FBA screen | inhibition, % at 4.8 µM | GDH-TPI coupled enzyme counterscreen, NADH absorbance | 360,000 tested, 1.2% active; in the data active = inhibition above about 30%;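 note: 0% = DMSO wells and 100% = wells lacking the enzyme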
BoNT-A LC inh2 = blocks Botulinum neurotoxin A light chain protease | multiplex microsphere protease substrate cleavage, flow cytometry | inhibition, % at 10 µM | 360,000 tested, 0.17% active; note: plate controls were buffer without enzyme for full effect and enzyme alone for no effect
FBA Mtb inh = inhibitors of M. tuberculosis fructose-bisphosphate aldolase. purified M. tuberculosis FBA, fluorescence read-out. inhibition, % at 1 µM. 360,000 tested, 2.3% active. AID 588726; in the data active = inhibition above about 27%;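 note: 0% = vehicle and 100% = reference inhibitor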
Target sequence (P9WQA3 whole entry, looked up): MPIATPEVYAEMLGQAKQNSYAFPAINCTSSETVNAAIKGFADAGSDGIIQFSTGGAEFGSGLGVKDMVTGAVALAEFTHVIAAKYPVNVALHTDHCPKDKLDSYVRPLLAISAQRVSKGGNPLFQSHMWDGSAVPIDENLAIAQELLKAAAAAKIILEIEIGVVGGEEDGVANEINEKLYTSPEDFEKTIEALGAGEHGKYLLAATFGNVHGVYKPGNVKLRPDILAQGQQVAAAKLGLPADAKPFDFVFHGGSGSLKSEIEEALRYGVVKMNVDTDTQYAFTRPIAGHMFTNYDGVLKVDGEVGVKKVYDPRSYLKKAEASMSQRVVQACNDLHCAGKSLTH
Mtb FBA inh conf = confirmation of M. tuberculosis fructose-bisphosphate aldolase inhibitors | shares compounds with FBA Mtb inh | purified M. tuberculosis FBA, fluorescence read-out | inhibition, % at 1 µM | 5,600 tested, 78% active; in the data active = inhibition above about 27%;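 note: 0% = vehicle wells and 100% = reference inhibitor wells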
GDH-TPI counter-2 = counter-screen for M. tuberculosis FBA inhibitors: GDH-TPI coupled enzyme inhibition. GDH-TPI coupled enzyme counterscreen, fluorescence. inhibition, % at 1 µM. 5,600 tested, 81% active. shares compounds with FBA Mtb inh; in the data active = inhibition above about 10%
Numbers without * were called inactive; nt = no result given; + = active, no number. An excerpt weighted towards active compounds, which were near 6.6% of everything screened. Cut-off read from the data, not from the text of the source, unless noted: active = inhibition above about 30%; inconclusive = no clear call, values can overlap the other calls; inactive = below that.

SMILES	Anthrax LF prot	BoNT-F LC inh	Bead autofluor	GDH-TPI counter-1	BoNT-A LC inh2	FBA Mtb inh	Mtb FBA inh conf	GDH-TPI counter-2
COc1ccccc1NC(=O)c1ccccc1NC(=O)c1cccs1	-4	-18	3964	9	-1	5	nt	nt
O=C(c1cc2c(s1)CCCC2)N1CCN(CCO)CC1	2	-6	3876	-8	0	-1	nt	nt
Cc1ccc2c(c1)=NC(=O)/C(=C/c1c(O)[nH]c(=O)[nH]c1=O)C=2	-2	0	3999	1	0	35*	95*	65*
COc1ccc2c(COC(=O)[C@H](C)NS(=O)(=O)c3ccccc3F)cc(=O)oc2c1	0	0	4117	20	1	109*	+	153*
CCN(CC)CCNC(=O)CCc1c(C)nc2c(c(C)nn2-c2ccc(C)c(C)c2)c1C	-16	-7	3938	1	1	36*	197*	196*
CCOc1ccc(-c2nnc(-c3ccccc3)o2)cc1	-4	-1	3014	4	0	91*	88*	74*
O=S(=O)(c1ccc(-c2csc(-c3cccnc3)n2)cc1)N1CCCC1	-8	2	9290	4	0	4	nt	nt
Nc1ccc(-c2nnc(-c3ccc(N)cc3)o2)cc1	-3	5	3918	36*	1	74*	92*	82*
COc1cccc(NC(=O)Cc2nnc(SCC(=O)c3ccccc3)n2C)c1	3	1	2041	5	0	83*	161*	122*
COc1ccc(-n2nnnc2S(=O)(=O)CC(=O)N2CCCCC2)cc1	-7	-3	5100	-10	0	-1	nt	nt
COC(=O)c1ccc(-c2ccc(/C=N/NC(=O)CC3(C)OCCCO3)o2)cc1	-5	-4	4156	23	0	34*	+	177*
COC(=O)c1ccc([C@@H]2C[C@H]3CN(Cc4cccnc4)C(=O)[C@]34CCCN24)cc1	1	-1	5405	-1	0	1	nt	nt
CCOC(=O)C1CCCN(S(=O)(=O)c2cc3[nH]c(=O)c(=O)[nH]c3cc2C)C1 (configuration not stated)	-4	-6	6074	19	0	48*	83*	58*
CCOC(=O)c1nn(-c2ccc(Cl)cc2)c2nc(-c3ccc(C)cc3)c(C#N)c(=O)n12	3	2	2938	6	0	6	nt	nt
O=c1oc(CCCO)cc2ccc(C#Cc3cccnc3)cc12	-2	12	3986	17	1	53*	45*	37*
COc1ccc(C2CC(C(F)(F)F)n3ncc(C(=O)O)c3N2)cc1OC (configuration not stated)	0	0	2785	2	0	8	nt	nt
COc1ccc(-c2cc(-c3nc4ccccn4c3NCc3ccccc3)ccc2OC)cc1	-10	0	3746	-3	-1	36*	167*	136*
CC(=O)Nc1ccc(C(=O)NCCc2ccccc2)cc1	0	1	2451	1	0	-2	nt	nt
CCOC(=O)c1c(-c2ccc(Cl)cc2)cn2ccccc12	1	8	2470	24	0	64*	+	172*
CS(=O)c1ccccc1-c1nc(-c2cccc(Cl)c2)no1 (configuration not stated)	-4	-3	4409	-3	-1	-1	nt	nt
CC(=O)c1sc2nc(SCC(=O)NCCc3ccccc3)[nH]c(=O)c2c1C	1	-5	4294	53*	1	29*	77*	73*
COCc1cc(C)[nH]c(=O)c1C#N	0	-4	2725	18	-1	66*	53*	41*
CCN(CC)CCCNC(=O)c1cn(C)c(=O)c2c1c1ccccc1n2C	15	-9	3772	5	2	30*	83*	71*
COc1cc(N=Cc2c(CO)cnc(C)c2O)cc(OC)c1OC	6	4	4200	5	-2	82*	63*	63*
COc1ccc2c(C)cc3n[nH]c(=S)n3c2c1	0	0	4594	28	0	37*	33*	21*
SMILES	Anthrax LF prot	BoNT-F LC inh	Bead autofluor	GDH-TPI counter-1	BoNT-A LC inh2	FBA Mtb inh	Mtb FBA inh conf	GDH-TPI counter-2
O=C(Nc1ccc2c(c1)OCCO2)c1ccccc1	-6	-13	2859	4	-1	-4	nt	nt
Cc1cccc(C(=O)Nc2cccc(C(=O)N/N=C/c3ccccn3)c2)c1	9	-15	3890	1	-2	48*	6	-11
Cc1onc(-c2ccccc2)c1C(=O)Nc1nnc(-c2ccncc2)s1	-2	-13	8487	57*	-2	46*	67*	55*
CNc1nc(-c2cccs2)cc(C(F)(F)F)c1C#N	-3	-3	5280	-2	2	58*	78*	54*
CCOC(=O)/C=C1\SCC(=O)N1CC(=O)Nc1cccc(F)c1	-2	-1	4366	-5	0	-3	nt	nt
CC(=O)NN1C(=O)c2ccccc2NC1c1ccc(N(C)C)cc1 (configuration not stated)	10	-10	2808	22	0	21	nt	nt
COc1ccc(S(=O)(=O)NCCc2cn3nc(C)c(C)nc3n2)cc1C	-2	-6	5245	10	-1	22	nt	nt
CC(=O)N1CCc2cc(S(=O)(=O)NCCC(=O)N3CCN(c4ccccn4)CC3)ccc21	0	2	4241	8	0	54*	67*	49*
CC(C)C1CC(CCN2CCCCC2)(c2ccccc2)CCO1 (configuration not stated)	-2	-1	4911	-2	0	0	nt	nt
CC(=O)n1c(-c2ccccc2)c(-c2ccccc2)n(C)c1=O	-8	-1	5888	-4	0	50*	78*	50*
CCCNC(=O)C1(C)CCN(Cc2ccc(C)c3ccccc23)C1 (configuration not stated)	-1	4	3532	-2	0	-1	nt	nt
CC(C)Cc1ccc(C(C)NC(=O)c2ccc(=O)[nH]c2)cc1 (configuration not stated)	-1	-7	4332	0	0	0	nt	nt
O=[N+]([O-])c1cccc(C=Nc2cccc3ccccc23)c1O	3	-4	3314	7	0	39*	179*	157*
COc1ccc(-c2oc3ccccc3c2C(=O)OCc2ccccc2)cc1	-3	-10	4168	7	0	99*	+	175*
CCCCCn1c(=O)c(-c2nc3ccccc3[nH]2)c(O)c2ccccc21	-10	-7	5034	4	-2	8	nt	nt
Cc1cc(C)n(-c2nc3ccccc3nc2N2CCN(S(=O)(=O)c3ccc(F)c(C)c3)CC2)n1	11	12	7375	7	24	-1	nt	nt
